Epigenetic reg: Quantitative High-Throughput Screen for Regulators of Epigenetic Control; murine LDR cells, GFP reporter derepression, 30 h; Potency, µM (top dose mostly 53.9 µM), actives largely listed as activators; 280,000 tested, 0.2% active; also: nearly all actives have a fitted effect of over 60% in size
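Readout is the number of GFP-expressing murine LDR cells, counted by cytometry following washing. Cells were treated with compound for 30 h at 37 C; the stably integrated CMV-GFP locus is normally silent.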
ClpP mod: qHTS Assay for Activators of ClpP; ATP-dependent Clp protease proteolytic subunit (Bacillus subtilis (strain 168)), P80244; Potency, µM (series often up to 57.5 µM); purified B. subtilis ClpP, FRET peptide cleavage, 20 min; 340,000 tested, 1.9% active; active = well fitted falling curve with a large enough effect; inconclusive = small, poorly fitted or top-dose-only effect; inactive = no such curve, though single readings can be large or run the other way; also: the source files actives as falling curves though it sought activators and does not explain the sign; nearly all actives have a fitted effect of over 65% in size
Target sequence (P80244 whole entry, looked up): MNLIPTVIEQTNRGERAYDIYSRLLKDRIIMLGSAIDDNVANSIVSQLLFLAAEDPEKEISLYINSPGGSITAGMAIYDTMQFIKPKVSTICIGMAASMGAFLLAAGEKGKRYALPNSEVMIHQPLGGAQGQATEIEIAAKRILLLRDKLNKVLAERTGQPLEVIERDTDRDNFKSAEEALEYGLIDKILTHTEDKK
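ClpP 10 microg/mL final, pH 8 Tris/KCl buffer with BSA, glycerol, Tween-20; compound pinned in; FRET-FV substrate; RT 20 min; Ex320/Em430; ΔFRET vs ADEP 5.8 microM, DMSO, no enzyme.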
RORgamma inh: qHTS for inhibitors of ROR gamma transcriptional activity; Nuclear receptor ROR-gamma (Mus musculus), P51450; Drosophila S2 Gal4-RORgamma UAS-luciferase reporter, 20 h; Potency, µM (doses to about 53.6 µM), most hits filed as inhibitors; 310,000 tested, 5.4% active; AID 2551, 2010; also: nearly all actives have a fitted effect of over 60% in size
Target sequence (P51450 whole entry, looked up, the tested form may be a part): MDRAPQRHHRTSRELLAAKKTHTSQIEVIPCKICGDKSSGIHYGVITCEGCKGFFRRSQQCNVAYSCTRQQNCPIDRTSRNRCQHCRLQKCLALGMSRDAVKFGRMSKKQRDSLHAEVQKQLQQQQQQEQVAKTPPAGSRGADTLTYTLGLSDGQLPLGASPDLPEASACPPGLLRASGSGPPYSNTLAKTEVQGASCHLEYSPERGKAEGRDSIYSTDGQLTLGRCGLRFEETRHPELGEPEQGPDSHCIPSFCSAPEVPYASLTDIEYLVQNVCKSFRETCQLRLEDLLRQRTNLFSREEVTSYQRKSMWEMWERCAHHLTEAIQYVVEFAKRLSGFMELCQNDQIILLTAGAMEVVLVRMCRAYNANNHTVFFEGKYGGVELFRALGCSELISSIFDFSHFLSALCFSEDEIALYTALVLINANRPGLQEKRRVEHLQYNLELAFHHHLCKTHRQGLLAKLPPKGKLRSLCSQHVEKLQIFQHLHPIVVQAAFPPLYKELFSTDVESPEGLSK
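Drosophila S2 cells stably expressing Gal4-DBD/mouse RORγ fusion under metallothionein promoter plus UAS-luciferase; compound 1 h, then 700 uM CuSO4 induction for 20 h at ambient temperature; inhibition read as reduced luminescence.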
Sfp inh: qHTS Assay for Inhibitors of Bacillus subtilis Sfp phosphopantetheinyl transferase (PPTase); 310,000 tested, 3.5% active; Potency, µM, actives largely listed as inhibitors; Biochemical Sfp PPTase activity, qHTS; AID 1490, 2009;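 also: the enzyme is Sfp with the accession as filed and its product quenches rhodamine fluorescence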
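Sfp 15 nM + cpd, 15 min RT; start w/ rhodamine-CoA 5 uM, BHQ-2-YbbR 12.5 uM (final); 50 mM Hepes pH 7.6, 10 mM MgCl2, 0.01% NP-40, 0.01% BSA; read 525/598 nm at 0 and 30 min.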
VP16 counter: VP16 counterscreen qHTS for inhibitors of ROR gamma transcriptional activity | AID 2546, 2010 | 310,000 tested, 3.5% active | Potency, µM (doses to about 53.6 µM), usual class: inhibitors | Drosophila S2 Gal4-VP16 UAS-luciferase, luminescence, 20 h;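 also: Gal4-VP16 expression switched on by copper sulfate through the metallothionein promoter; nearly all actives have a fitted effect of over 50% in size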
PINK1 expr mod: A Quantitative High throughput Screen to Identify Chemical Modulators of PINK1 Expression; PINK1 immunofluorescence, high-content cytometry, 24 h; Potency, µM (titrated, usually from 76.6 µM), most hits filed as activators; 410,000 tested, 0.2% active; AID 624263, 2012; active = well fitted activation curve with a large enough effect; inconclusive = small, poorly fitted or top-dose-only effect; cell line not stated here; also: nearly all actives have a fitted effect of over 65% in size
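PINK1 protein level read as immunofluorescence by microplate cytometer in a fixed, stained stable cell line after 24 h exposure to five compound concentrations, with CCCP as control.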
A number is an active result; – = inactive; ? = inconclusive; · = no result shown; [ ] = dose if it differs, or a comment. Hits are enriched below; roughly 8.1% of the tested compounds scored in any of these assays. Unless noted, calls follow the shape of the dose curve; as a rule, active = well fitted curve in the direction sought with a large enough effect; inconclusive = small, poorly fitted or top-dose-only effect, or another doubt; inactive = no such curve, though single readings can be large; an effect the other way counts as inactive or inconclusive.

SMILES	Epigenetic reg	ClpP mod	RORgamma inh	Sfp inh	VP16 counter	PINK1 expr mod
COc1ccc(Nc2nc(CN3CCOCC3)nc3sc4c(c23)CCC(C)C4)cc1OC (stereo not drawn)	–	·	–	–	–	·
CCCCCCCCCCCCCCCCn1cc[n+](CC(C)=O)c1	–	–	?	35µM	–[10 µM]	–
CCc1nnc2c(Nc3cccc(F)c3)nc3ccc(C(=O)c4ccccc4)cc3n12	–	–	·	·	·	–
FC(F)(F)c1nnc2sc(-c3ccncc3)nn12	–	–	–	–	–	–
S=c1[nH]nc(-c2ccccc2)n1/N=C/c1cccc(Br)c1	·	–	7.1µM	–	7.1µM	–
Cn1cccc1/C=N/NC(=O)C(O)c1ccccc1 (stereo not drawn)	–	–	–	–	–	–
COc1cc2c(=O)n(Cc3ccco3)c(=O)n(CC(=O)c3ccc(Br)cc3)c2cc1OC	–	–	–	–	–	–
COc1ccc(OC)c2sc(N(CCN(C)C)C(=O)/C=C/c3cccs3)nc12	·	·	16µM	–	10µM	–
COc1cccc(-c2nnc(NC(=O)c3ccc(S(=O)(=O)N4CC(C)OC(C)C4)cc3)o2)c1 (stereo not drawn)	–	–	0.56µM	–	1µM	–
O=P(O)(O)C(O)(Cc1cccnc1)P(=O)(O)O	·	·	–[10 µM]	–	–	·
O=C1CCCC/C1=C\Nc1ccccc1C(=O)O	–	32µM	–	–	–	–
Cc1cccc(-n2c(-c3csc4ccccc34)n[nH]c2=S)c1	–	?	2µM	?	–	–
CCCCCCC[n+]1c(/C=C/c2ccc(N(C)C)cc2)sc2ccccc21	·	–	·	·	·	?
CCc1ccc2c(c1)C1(NN=C(c3ccc(C)cc3)S1)C(=O)N2 (stereo not drawn)	?	–	4µM	–	3.5µM	–
COc1ccccc1NC(=O)Cn1c(=O)n(CC(=O)NCc2ccccc2Cl)c(=O)c2sccc21	–	–	·	·	·	–
COc1ccc(NC(=O)Cc2csc(COc3cccc(C)c3)n2)c(OC)c1	–	–	·	·	·	–
Cn1c(=O)c2c(ncn2CC(=O)Nc2cccc(S(=O)(=O)Nc3ccccc3F)c2)n(C)c1=O	–	·	–	56µM	–	–
CC(=O)c1cccc(NC(=O)c2noc3c2CCc2ccccc2-3)c1	–	–	0.708µM	–	2.24µM	–
COc1ccc(Nc2nc(-c3sc(N)nc3C)cs2)cc1	–	–	–	18µM	–	–
CN(C)c1ncnc2c1NC1=C(S2)C(=NCCCC(=O)O)CC(C)(C)C1	–	–	–	22µM	–	–
CC(C)=CCl	·	·	–	·	–	·
CC(C)(C)[C@H]1CCC(=O)N(CCSc2ccc(Br)cc2)CC1	·	–	·	·	·	·
c1ccc(Cn2nnc3c(N4CCOCC4)ncnc32)cc1	–	–	–	–	–	–
CCN(CC)CCNC(=O)CCn1c(=O)c2cccn2c2cccnc21	–	–	·	·	·	–
CCOC(=O)NC(=S)Nc1cccc(C)n1	·	–	·	·	·	–
SMILES	Epigenetic reg	ClpP mod	RORgamma inh	Sfp inh	VP16 counter	PINK1 expr mod
CN(Cc1ccccc1)C(=O)CCSc1nc(-c2ccc3c(c2)OCO3)cc(C(F)(F)F)n1	–	18µM	–	–	–	–
C=CCNC(=O)CSc1ncc2c(n1)-c1c(csc1SC)CC2	–	32µM	–	–	–	–
O=C(Nc1nc(NC(=O)c2ccco2)n(-c2ccccc2)n1)c1ccccc1	–	–	0.89µM	–	1.3µM	–
Cc1cccc(CNC(=O)c2cnn(-c3nccc(-c4ccccc4C(F)(F)F)n3)c2C)n1	·	·	·	·	·	–
CC12CC3(C)CC(C)(C1)CC(C(=O)NCC(=O)O)(C2)C3	–	·	–	?	–	–
Cn1cccc1C(=O)OCc1cc(Cl)cc2c1OCOC2	–	–	–	70.8µM	–	–
COc1ccc2[nH]c(=O)c(CN(Cc3cccnc3)Cc3nnnn3CC3CCCO3)cc2c1 (stereo not drawn)	–	–	–	79µM	–	–
CCOC(=O)c1c(C)[nH]c(CCC(=O)Nc2cc(Cl)ccc2OC)c1C	–	–	·	·	·	–
COc1cc(C2Nc3ccc4ncccc4c3C3=C2C(=O)CC(C)(C)C3)cc(OC)c1O (stereo not drawn)	–	–	–	–	–	–
O=C(CSc1nnc(Cn2c(=O)sc3ccccc32)n1-c1ccccc1)N1CCCC1	–	–	–	–	–	–
CC(NC(=O)OCc1ccccc1)C(=O)Oc1cc2oc(=O)cc(-c3ccccc3)c2cc1Cl (stereo not drawn)	–	25µM	–	–	–	–
O=c1cc(N2CCN(c3ccc(F)cc3)CC2)[nH]c(=O)n1-c1cccc(Br)c1	–	–	·	·	·	–
CCOc1ccc(Nc2nc(Cc3nnc(SCC(=O)N(CC)CC)n3C)cs2)cc1	–	–	?	31.6µM	?	–
Cc1c(CN2CCOc3ccc(C(C)(O)COc4ccccc4)cc3C2)cnn1C (stereo not drawn)	·	·	·	·	·	–
Cc1cc(C(=O)Cn2nnc(-c3ccc(Cl)cc3)n2)c(C)n1CC1CCCO1 (stereo not drawn)	–	–	–	–	32µM	·
COc1ccccc1N1CCN(CCc2n[nH]c(=S)n2-c2ccccc2)CC1	–	–	?	–	–	–
COc1cc(-c2ccc(Nc3ccccc3C(=O)O)c(OC)c2)ccc1Nc1ccccc1C(=O)O	–	·	–	50µM	–	–
COc1ccccc1C1(CC(=O)Nc2nccs2)CCOC(C(C)C)C1 (stereo not drawn)	–	–	11µM	–	–	?
CN(C)CCNCCCOc1ccccc1-c1ccccc1	–	·	–	50µM	–	·
S=C(Nc1ccccc1)Nc1nc2ccccc2n1CCOc1ccc(Cl)cc1	?	–	2.2µM	?	1.8µM	–
COc1cccc(NC(=O)/C=C/c2ccccc2[N+](=O)[O-])c1	–	–	–[10 µM]	–	–	–
O=c1[nH]c(=S)c2[nH]cnc2[nH]1	·	?	·	·	·	–
O=C(NCCc1nnc2n1CCN(Cc1ccc3c(c1)CCO3)CC2)c1ccco1	·	·	·	·	·	–
CC(=O)O[C@H]1C[C@@]2(O)[C@@H](OC(=O)c3ccccc3)C3[C@@](C)([C@@H](O)C[C@H]4OC[C@@]34OC(C)=O)[C@@H](O)[C@H](OC(C)=O)C(=C1C)C2(C)C (stereo partly drawn)	·	–	–	–	–	–

Assay outcomes deposited in PubChem BioAssay by National Center for Advancing Translational Sciences (NCATS).
